# Test results reported in PubChem BioAssay (NCI).
# This is part of a sample that, as a whole, favours compounds with a hit. Of some 83,000 tested, about 20% had one in any assay.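 Plates (96-well) were seeded with cells, treated with compound at one concentration, and incubated for 48 hours before percent growth was determined.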 Values without a mark were called inactive. The source made the active and inactive calls. How the source made its calls: active means growth percent below 10; inactive means the rest.
# Tested on: MDA-MB-468 breast
# Assay: NCI-60 one-dose screen, 48 h (100 = growth as untreated, 0 = no growth, -100 = all killed)
# Conditions: 10 µM unless noted
row,Compound,growth
1,COC(=O)CCCCCn1c2ccccc2c2c3c(c4c5ccccc5[nH]c4c21)C(=O)N(O)C3=O,45.3%
2,C=CCn1c(SCC(=O)Nc2ccc(C(=O)/C=C/c3ccc(Cl)cc3)cc2)nnc1-c1ccc(Br)cc1,79.1%
3,C#Cc1cccc(Nc2ncnc3ccc(-c4cnc(Cl)c(NS(C)(=O)=O)c4)cc23)c1,-78.8% (active)
4,BrCc1cccc(C[P+](c2ccccc2)(c2ccccc2)c2ccccc2)c1,-12.4% (active)
5,Cc1ccc2nc(Cl)c(Cn3nnnc3SCc3ccccc3)cc2c1,90.4%
6,OC(c1ccccc1)(c1ccccc1)C(F)(F)F,113%
7,CC[C@@H](C(=O)[C@H](C)[C@H](O)[C@@H](C)[C@H]1O[C@H]([C@@H](CC)C(=O)N(CC)CC)CC[C@H]1C)C1O[C@]2(C=C[C@@H](O)[C@]3(CC[C@@](C)([C@H]4CC[C@](O)(CC)[C@H](C)O4)O3)O2)[C@H](C)C[C@@H]1C (some centres undefined),-18.3% (active)
8,Brc1ccccc1Cn1c(-c2cncs2)nc2ccccc21,61.8%
9,Clc1nc2ccccc2nc1-c1nnc(C2CCCCC2)o1,7.71% (active)
10,C=C(C)[C@@H]1CC[C@]2(C(N)=O)CC[C@]3(C)[C@H](CC[C@@H]4[C@@]5(C)CCCNC(C)(C)[C@@H]5CC[C@]43C)[C@@H]12,78.3%
11,COc1ccc(NC(=O)Nc2ccc(-c3cccnc3)cc2N2CCC(CO)CC2)cc1,42.5%
12,S=c1nc2[nH]c3ccccc3c2n[nH]1,109%
13,O=c1oc2ccc(F)cc2c(=O)n1-c1ccc(I)cc1F,-1.22% (active)
14,NS(=O)(=O)Oc1ccc2c(ccn2C(=O)C23CC4CC(CC(C4)C2)C3)c1,90.8%
15,COC(=O)c1c2c(c(C)[n+]([O-])c1C)C(=O)C(NCc1ccc(F)cc1)=CC2=O,-9.79% (active)
16,COc1ccc(-c2ccc3cc(C(=O)Nc4ccc(O)c(C(=O)/C=C/c5cc(OC)c(OC)c(OC)c5)c4)ccc3c2)cc1,82.2%
17,Cc1ccc(OCCn2ccc(=O)n(CCOc3ccc(Cl)cc3C(=O)c3cc(C)cc(C)c3)c2=O)cc1,-0.179% (active)

row,Compound,growth
1,Fc1ccc2c(c1)c(-c1nc(-c3c[nH]c4ncccc34)cs1)cn2CCCN1CCCCC1,76.6%
2,N#Cc1c(-c2ccc(Cl)cc2)nc2c(-c3ccccc3)c(Nc3ccccc3)nn2c1N,53.4%
3,COc1ccc(C(=O)c2cc3c(N)c(C(=O)Nc4ccc(Cl)cc4)sc3nc2C)cc1,76.7%
4,O=c1c(-c2nc3ccccc3[nH]2)cc2ccccc2n1Cc1cn(Cc2ccc(F)cc2)nn1,4.78% (active)
5,Cc1nn(-c2ccccc2)c(Oc2ccccc2)c1/C=N/NC(=O)Cn1c(=O)sc2ccccc21,13.7%
6,Cc1ccc(NC(=O)CNc2cc(C(N)=O)cc(F)c2C)c(Cl)c1,105%
7,COc1ccc(Nn2c(SCC(=O)Nc3nc(-c4ccc(Cl)cc4)cs3)nc(C)c2C)cc1,26.2%
8,Cl.Fc1c[c-]c(-c2ccccn2)c(F)c1.[Pt].c1ccc([PH+](C[PH+](c2ccccc2)c2ccccc2)c2ccccc2)cc1,-75.7% (active)
9,CC(=O)[C@@H]1CC[C@]2(C(N)=O)CC[C@]3(C)[C@H](CC[C@@H]4[C@@]5(C)CCCNC(C)(C)[C@@H]5CC[C@]43C)[C@@H]12,82.2%
10,Cn1cc(-c2nnc(-c3cn(C)c4ncccc34)s2)c2ccccc21,12.6%
11,COc1ccc(-c2cc(-c3ccc(Nc4nc(Nc5ccccc5)nc(Nc5ccc(Cl)cc5)n4)cc3)nc(N)c2C#N)cc1,-31.1% (active)
12,O=C1Cc2cc(CCN3CCN(c4nsc5ccccc45)CC3)c(Cl)cc2N1,49.1%
13,CC(=O)N1C(=S)NC(=O)C1Cn1c(-c2ccccc2)nc2ccccc21 (centres undefined),96.8%
14,CCCOc1cc2ccccc2cc1C(=O)Nc1nc(N)c2c(ccc3nccc32)[nH]1,-64.7% (active)
15,COc1ccc([C@@H]2C(=O)N(c3cc(OC)c(OC)c(OC)c3)[C@H]2c2ccc(OC)c(O)c2)cc1,-4.45% (active)
16,CC(O)/C=C/C=C/C(O)CC/C=C/C(=O)NCC(C)(C)O (centres undefined),102%
17,CN1/C(=C/C=C/c2n(Cc3ccc4ccccc4c3)c(Cl)c(Cl)[n+]2Cc2ccc3ccccc3c2)Oc2ccccc21,-56.7% (active)
